Measured values reported in PubChem BioAssay (Tox21).
Results filed as inconclusive are left out. Entries that show only a call come without a potency. Calls of active or inactive are those of the source. Calls come from the whole dose curve; as a rule, active = well fitted curve in the direction sought with a large enough effect in the repeat runs; inconclusive = weak or mixed curves; inactive = no such curve, though single readings can be large; an effect the other way counts as inactive or inconclusive.

Assay: A CellTox Green Cytotoxicity Assay to monitor cytotoxicity in HepG2 cells - 32 hour (AID 1224883); note: nearly all actives have a fitted effect of over 50% in size
Conditions: CellTox Green fluorescence; series mostly up to 76.8 µM
Method in brief: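 Fluorescent DNA-binding dye, 600 HepG2 cells/well, 5 h preincubation then compound in DMSO; same plates read at 0–40 h, 37 C.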
With `CCCCN=C(N)N=C(N)N` the Potency was “inactive”.
In the case of `CN(C)CCC[C@@]1(c2ccc(F)cc2)OCc2cc(C#N)ccc21`, the Potency is reported as “inactive”.
With `O=C(O)P(=O)(O)O` the Potency was “inactive”.
With `CC(=O)SCC(CC(=O)c1ccc(C)cc1)C(=O)O` (stereo unspecified) the Potency was “inactive”.
With `CC(C)(C)C(=O)CCc1ccc(Cl)cc1` the Potency was “inactive”.
For `Nc1ccc(C(=O)NCC(=O)O)cc1`, the Potency was “inactive”.
For `NC(=O)CC[C@@H](N)C(=O)O`, the Potency was “inactive”.
With `C[n+]1ccccc1/C=N/O` the Potency was “inactive”.
With `COc1cc2nc(N3CCN(C(=O)C4CCCO4)CC3)nc(N)c2cc1OC` (stereo unspecified) the Potency was “inactive”.
In the case of `COc1cnc(NS(=O)(=O)c2ccc(N)cc2)nc1`, the Potency is reported as “inactive”.

Assay: A CellTox Green Cytotoxicity Assay to monitor cytotoxicity in HEK293 cells - 8 hour (AID 1224884); note: nearly all actives have a fitted effect of over 35% in size
Conditions: CellTox Green fluorescence; series mostly up to 76.8 µM
Method in brief: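 Homogeneous no-lysis format: HEK293 cell suspension mixed with CellTox Green reagent, seeded, incubated 5 h at 37 C/5% CO2, then dosed by pintool with compound in DMSO.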
In the case of `N=C(N)S(=O)O`, the Potency is reported as “inactive”.
In the case of `CC[C@@]1(c2ccccc2)NC(=O)N(C)C1=O`, the Potency is reported as “inactive”.
For `CC(=O)Oc1ccc(C(C)=O)cc1`, the Potency was “inactive”.
For `Cc1ccc(N)nc1`, the Potency was “inactive”.
For `CCCOc1ccc(C(=O)OCCN(CC)CC)cc1N`, the Potency was “inactive”.
For `CCCCCCC(O)CO` (stereo unspecified), the Potency was “inactive”.
For `CC(=O)OC/C=C(/C)CCC=C(C)C`, the Potency was “inactive”.
In the case of `CC(C)(C)OC(=O)c1ccccc1C(=O)O`, the Potency is reported as “inactive”.
In the case of `CC1=C(O)C(=O)CO1`, the Potency is reported as “inactive”.
In the case of `O=C(O)Cc1ccccc1Oc1ccc(Cl)cc1Cl`, the Potency is reported as “inactive”.
In the case of `O=c1c(O)c(O)c1=O`, the Potency is reported as “inactive”.
For `NCC1CCC(C(=O)Oc2ccc(CCC(=O)O)cc2)CC1` (stereo unspecified), the Potency was “inactive”.
For `Cc1cc(=O)oc2cc(O[C@@H]3SC[C@@H](O)[C@H](O)[C@H]3O)ccc12`, the Potency was “inactive”.
For `CO/N=C(\C(=O)O)c1csc(NC(=O)CCl)n1`, the Potency was “inactive”.
With `C=CCN1CCc2nc(N)sc2CC1` the Potency was “inactive”.
For `COc1ccc2cc(CCC(C)=O)ccc2c1`, the Potency was “inactive”.
In the case of `CCCCCCCCC1CO1` (stereo unspecified), the Potency is reported as “inactive”.
In the case of `Cc1nc2ccc(Cl)cc2[nH]1`, the Potency is reported as “inactive”.
With `CC(C)c1cc(C(C)C)cc(C(C)C)c1` the Potency was “inactive”.
With `COC(=O)c1ccc(NC(C)=O)cc1OC` the Potency was “inactive”.
With `O=S(=O)(O)c1ccc(Cl)cc1` the Potency was “inactive”.
With `C=COCCCCO` the Potency was “inactive”.
With `C/C(=N\O)c1ccc(OCC(=O)N2CCCCC2)cc1` the Potency was “inactive”.
For `Cc1cccc(N)n1`, the Potency was “inactive”.
With `CCCCCCCCCCCC(C)=O` the Potency was “inactive”.
With `CN(C)CCc1c[nH]c2ccc(C[C@H]3COC(=O)N3)cc12` the Potency was “inactive”.
For `CC(=O)/C=C/C=C1/C2CCC(C2)C1(C)C` (stereo unspecified), the Potency was “inactive”.
In the case of `Cc1ccc(O)c([N+](=O)[O-])c1`, the Potency is reported as “inactive”.
In the case of `CCCCN=C(N)N=C(N)N`, the Potency is reported as “inactive”.
In the case of `CN(C)CCC[C@@]1(c2ccc(F)cc2)OCc2cc(C#N)ccc21`, the Potency is reported as “inactive”.
In the case of `O=C(O)P(=O)(O)O`, the Potency is reported as “inactive”.
For `CC(=O)SCC(CC(=O)c1ccc(C)cc1)C(=O)O` (stereo unspecified), the Potency was “inactive”.
With `CC(C)(C)C(=O)CCc1ccc(Cl)cc1` the Potency was “inactive”.
For `Nc1ccc(C(=O)NCC(=O)O)cc1`, the Potency was “inactive”.
With `NC(=O)CC[C@@H](N)C(=O)O` the Potency was “inactive”.
For `C[n+]1ccccc1/C=N/O`, the Potency was “inactive”.
For `COc1cc2nc(N3CCN(C(=O)C4CCCO4)CC3)nc(N)c2cc1OC` (stereo unspecified), the Potency was “inactive”.
In the case of `COc1cnc(NS(=O)(=O)c2ccc(N)cc2)nc1`, the Potency is reported as “inactive”.

Assay: qHTS RealTime-Glo MT Cell Viability Assay in HepG2 cells - 16 hour (AID 1224885); note: nearly all actives have a fitted effect of over 50% in size
Conditions: RealTime-Glo luminescence; series mostly up to 76.8 µM
Method in brief: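 Cell number in HepG2 cultures estimated from NanoLuc luminescence generated by metabolic reduction of a prosubstrate by living cells. The homogeneous, nonlytic format allowed repeated reads at 0, 8, 16, 24, 32 and 40 h of compound exposure.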
With `N=C(N)S(=O)O` the outcome was “inactive”.
For `CC[C@@]1(c2ccccc2)NC(=O)N(C)C1=O`, the outcome was “inactive”.
In the case of `CC(=O)Oc1ccc(C(C)=O)cc1`, the outcome is reported as “inactive”.
With `Cc1ccc(N)nc1` the outcome was “inactive”.
In the case of `CCCOc1ccc(C(=O)OCCN(CC)CC)cc1N`, the outcome is reported as “inactive”.
In the case of `CCCCCCC(O)CO` (stereo unspecified), the outcome is reported as “inactive”.
With `CC(=O)OC/C=C(/C)CCC=C(C)C` the outcome was “inactive”.
With `CC(C)(C)OC(=O)c1ccccc1C(=O)O` the outcome was “inactive”.
In the case of `CC1=C(O)C(=O)CO1`, the outcome is reported as “inactive”.
In the case of `O=C(O)Cc1ccccc1Oc1ccc(Cl)cc1Cl`, the outcome is reported as “inactive”.
In the case of `O=c1c(O)c(O)c1=O`, the outcome is reported as “inactive”.
In the case of `NCC1CCC(C(=O)Oc2ccc(CCC(=O)O)cc2)CC1` (stereo unspecified), the outcome is reported as “inactive”.
For `Cc1cc(=O)oc2cc(O[C@@H]3SC[C@@H](O)[C@H](O)[C@H]3O)ccc12`, the outcome was “inactive”.
In the case of `CO/N=C(\C(=O)O)c1csc(NC(=O)CCl)n1`, the outcome is reported as “inactive”.
With `C=CCN1CCc2nc(N)sc2CC1` the outcome was “inactive”.
With `COc1ccc2cc(CCC(C)=O)ccc2c1` the outcome was “inactive”.
In the case of `CCCCCCCCC1CO1` (stereo unspecified), the outcome is reported as “inactive”.
With `Cc1nc2ccc(Cl)cc2[nH]1` the outcome was “inactive”.
With `CC(C)c1cc(C(C)C)cc(C(C)C)c1` the outcome was “inactive”.
In the case of `COC(=O)c1ccc(NC(C)=O)cc1OC`, the outcome is reported as “inactive”.
In the case of `O=S(=O)(O)c1ccc(Cl)cc1`, the outcome is reported as “inactive”.
With `C=COCCCCO` the outcome was “inactive”.
In the case of `C/C(=N\O)c1ccc(OCC(=O)N2CCCCC2)cc1`, the outcome is reported as “inactive”.
With `Cc1cccc(N)n1` the outcome was “inactive”.
For `CCCCCCCCCCCC(C)=O`, the outcome was “inactive”.
For `CN(C)CCc1c[nH]c2ccc(C[C@H]3COC(=O)N3)cc12`, the outcome was “inactive”.
With `CC(=O)/C=C/C=C1/C2CCC(C2)C1(C)C` (stereo unspecified) the outcome was “inactive”.
With `Cc1ccc(O)c([N+](=O)[O-])c1` the outcome was “inactive”.
In the case of `CCCCN=C(N)N=C(N)N`, the outcome is reported as “inactive”.
In the case of `CN(C)CCC[C@@]1(c2ccc(F)cc2)OCc2cc(C#N)ccc21`, the outcome is reported as “inactive”.
In the case of `O=C(O)P(=O)(O)O`, the outcome is reported as “inactive”.
With `CC(=O)SCC(CC(=O)c1ccc(C)cc1)C(=O)O` (stereo unspecified) the outcome was “inactive”.
In the case of `CC(C)(C)C(=O)CCc1ccc(Cl)cc1`, the outcome is reported as “inactive”.
In the case of `Nc1ccc(C(=O)NCC(=O)O)cc1`, the outcome is reported as “inactive”.
For `NC(=O)CC[C@@H](N)C(=O)O`, the outcome was “inactive”.
In the case of `C[n+]1ccccc1/C=N/O`, the outcome is reported as “inactive”.
With `COc1cc2nc(N3CCN(C(=O)C4CCCO4)CC3)nc(N)c2cc1OC` (stereo unspecified) the outcome was “inactive”.
For `COc1cnc(NS(=O)(=O)c2ccc(N)cc2)nc1`, the outcome was “inactive”.
